Assay results reported in PubChem BioAssay (NCI).
This is part of a sample that, as a whole, favours compounds with a hit. Of some 83,000 tested, about 20% had one in any assay.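 Growth was measured after 48 h exposure to one concentration of compound in 96-well plates. Values under 10 count as active.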 Unmarked numbers belong to inactive results. Active and inactive are the calls of the source.

These molecules were tested on SF-539 CNS (assay: NCI-60 one-dose screen, 48 h (100 = growth as untreated, 0 = no growth, -100 = all killed)). Settings: 10 µM unless noted.

| Structure (SMILES) | growth |
| --- | --- |
| O=C1C=Cc2ncccc2C1=O | 86.3% |
| COc1cc2c(cc1OC)C(=O)/C(=C/c1cc(-c3ccc4c(c3)OCO4)n[nH]1)C2 | -80.9% (active) |
| CCN(CC)CCCCCCNc1ccnc2cc(Cl)ccc12 | 52.5% |
| COC(c1ccccc1)(c1ccccc1)c1ccccc1 | 102% |
| CC(CNc1nc(Nc2ccc(Cl)c(Cl)c2)nc(C(Cl)(Cl)Cl)n1)N(C)C (stereo not given) | 16.3% |
| COc1cccc2c1C(=O)c1c(O)c3c(c(O)c1C2=O)C[C@@](O)(C(=O)CO)C[C@@H]3OC1C[C@H](N)[C@H](O)[C@H](C)O1 (stereo not given in full) | -29.8% (active) |
| NC(=O)[C@@H]1CC2CCC1C2 (stereo not given in full) | 91.9% |
| COc1cc2[nH]c(C(=O)c3cc(OC)c(OC)c(OC)c3)c(N)c2cc1C#CCO | -35% (active) |
| CN(C)c1ccc(N=C2C=CC(=O)C=C2)cc1 | 65% |
| COc1ccc(C(=O)c2cc(OC)c(OC)c(OC)c2)cc1/C=C/C(=O)c1cc(OC)c(OC)c(OC)c1 | 94% |
| Nc1c(C(=O)Nc2cccc(Br)c2)sc2nc3c(cc12)C(=O)CCC3 | 25.5% |
| O=C1NC(=Nc2ccc(S(=O)(=O)Nc3nccs3)cc2)S/C1=C\c1coc2ccccc2c1=O | 96.2% |
| COc1ccc(C(=O)/C=C/c2cc(-c3cc(OC)c(OC)c(OC)c3)n[nH]2)cc1OC | -96.2% (active) |
| COc1cc2[nH]c(C(=O)c3cc(OC)c(OC)c(OC)c3)c(N)c2cc1C#CC1CC1 | -38.7% (active) |
| O=C(NC1=CC(=O)c2ccccc2C1=O)c1ccccc1 | 10.5% |
